Our source for the AC50 values is PubChem BioAssay AID2284058 (EPA ToxCast).

SMILES strings stand for the structures. Activity calls are given as the source filed them. The calls were made as follows: active = hit-call score of the fitted dose curve at least 0.9, where 1 is the maximum; inactive = score below 0.9.

Chain of CYP2C9, CYP2C9 (gene 1559) (P11712 whole entry, looked up): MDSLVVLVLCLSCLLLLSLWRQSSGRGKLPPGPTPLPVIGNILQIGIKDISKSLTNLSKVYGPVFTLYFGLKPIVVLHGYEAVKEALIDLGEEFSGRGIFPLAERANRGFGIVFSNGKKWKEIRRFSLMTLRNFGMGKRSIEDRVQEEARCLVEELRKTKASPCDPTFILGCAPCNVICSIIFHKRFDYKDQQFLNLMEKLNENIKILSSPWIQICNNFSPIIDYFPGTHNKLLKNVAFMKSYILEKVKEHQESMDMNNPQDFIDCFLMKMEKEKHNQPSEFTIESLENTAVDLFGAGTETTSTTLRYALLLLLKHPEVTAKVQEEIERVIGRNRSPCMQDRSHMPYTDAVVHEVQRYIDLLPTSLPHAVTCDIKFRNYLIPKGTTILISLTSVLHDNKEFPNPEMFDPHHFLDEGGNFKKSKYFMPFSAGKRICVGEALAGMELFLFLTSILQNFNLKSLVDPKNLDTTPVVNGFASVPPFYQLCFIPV

This assay addresses CYP2C9, CYP2C9 (gene 1559) (UniProt P11712). Briefly: ERF_FR_ADME_hCYP2C9: Eurofins (ERF) CYP450-related Enzyme Activity (ADME) Assay for CYP2C9. How it is done:
ERF_FR_ADME_hCYP2C9 is a biochemical, single-readout assay that uses extracted gene-proteins in a cell-free assay. Measurements were taken 0.66 hour after chemical dosing in a 96-well plate. See CYP2C9 inhibition (recombinant, MFC substrate).ERF_FR_ADME_hCYP2C9 is an assay component calculated from the ERF_FR_ADME_hCYP2C9 assay. It is designed to measure enzyme activity using a type of enzyme reporter as detected by fluorescence intensity of HFC with fluorimetry technology.Data from the assay component ERF_FR_ADME_hCYP2C9 was analyzed at the assay endpoint, ERF_FR_ADME_hCYP2C9, in the positive analysis fitting direction relative to acetonitrile as the negative control and baseline of activity. Using a type of enzyme reporter, loss-of-signal activity can be used to understand changes in enzymatic activity as they relate to gene CYP2C9. To generalize the intended target to other relatable targets, this assay endpoint is annotated to the cyp intended target family, where the subfamily is steroidogenesis-related.
Human cells are incubated for 15 minutes at 37C with Diclofenac as substrate and Sulfaphenazole as control inhibitor. Test Sample Requirements: Minimum for 1) Screen: 25 ul of 10 mM stock -OR- 1 mg (pre-weighed) for 10 uM final testing. 2) Dose Response: 60 ul of 10 mM stock -OR- 1 mg (pre-weighed). […]
Regarding `O=C(/C=C/c1ccc(O)cc1)CC(=O)/C=C/c1ccc(O)cc1`, the AC50 was 502 nM (active).

As usually defined, the AC50 is the midpoint of the concentration-response curve, whichever way the signal moves.
